Data reported in PubChem BioAssay (Tox21).
Results filed as inconclusive are left out. Active and inactive are the calls of the source. The call rests on the fitted dose curve; in most records, active means well fitted curve in the direction sought with a large enough effect in the repeat runs; inconclusive means weak or mixed curves; inactive means no such curve, though single readings can be large; an effect the other way counts as inactive or inconclusive.

Tests used:
[1] = A CellTox Green Cytotoxicity Assay to monitor cytotoxicity in HepG2 cells - 0 hour (AID 1224882); conditions: CellTox Green fluorescence; series mostly up to 76.8 µM; further: nearly all actives have a fitted effect of over 35% in size
Summary of the method: (§1)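 HepG2 cells, 600/well, preincubated 5 h with CellTox Green dye, then exposed to Tox21 compounds in DMSO at 37 C for up to 40 h. Dead-cell DNA fluorescence read at the indicated time point.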

[2] = A CellTox Green Cytotoxicity Assay to monitor cytotoxicity in HepG2 cells - 32 hour (AID 1224883); conditions: CellTox Green fluorescence; series mostly up to 76.8 µM; further: nearly all actives have a fitted effect of over 50% in size
Summary of the method: as §1

[3] = qHTS RealTime-Glo MT Cell Viability Assay in HepG2 cells - 16 hour (AID 1224885); conditions: RealTime-Glo luminescence; series mostly up to 76.8 µM; further: nearly all actives have a fitted effect of over 50% in size
Summary of the method: (§2)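 HepG2 cells were seeded at 600 cells/well together with NanoLuc luciferase and a cell-permeant prosubstrate, preincubated 5 h at 37 C/5% CO2, then pin-dosed with compounds in DMSO. Nonlytic luminescence from viable cells was read at each time point.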

[4] = qHTS RealTime-Glo MT Cell Viability Assay in HEK293 cells - 24 hour (AID 1224886); conditions: RealTime-Glo luminescence; series mostly up to 76.8 µM; further: nearly all actives have a fitted effect of over 50% in size; further: potency means the concentration at half of the fitted maximal effect
Summary of the method: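 HEK293 cells were seeded at 600 cells/well together with NanoLuc luciferase and cell-permeant prosubstrate, preincubated 5 h at 37 C/5% CO2, then given compound in DMSO by pintool. Luminescence from viable-cell prosubstrate reduction was read repeatedly over 40 h.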

[5] = qHTS RealTime-Glo MT Cell Viability Assay in HEK293 cells - 8 hour (AID 1224887); conditions: RealTime-Glo luminescence; series mostly up to 76.8 µM; further: top concentration of the series differs between compounds; nearly all actives have a fitted effect of over 50% in size
Summary of the method: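 600 cells/well were plated with the nonlytic NanoLuc/prosubstrate reagent, pre-incubated 5 h, then given 23 nL of compound in DMSO. Incubation at 37 C for 40 h, with luminescence from viable-cell-reduced substrate read repeatedly from 0 h.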

[6] = qHTS RealTime-Glo MT Cell Viability Assay in HepG2 cells - 0 hour (AID 1224889); conditions: RealTime-Glo luminescence; series mostly up to 76.8 µM; further: nearly all actives have a fitted effect of over 50% in size
Summary of the method: as §2

[7] = A CellTox Green Cytotoxicity Assay to monitor cytotoxicity in HEK293 cells - 8 hour (AID 1224884); conditions: CellTox Green fluorescence; series mostly up to 76.8 µM; further: nearly all actives have a fitted effect of over 35% in size
Summary of the method: (§3)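 HEK293 cells, 600/well, were preincubated 5 hours and then exposed to compounds at 37 C for up to 40 hours. A cell-impermeant cyanine dye staining dead-cell DNA was read by fluorescence at 0, 8, 16, 24, 32 and 40 h time points.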

[8] = A CellTox Green Cytotoxicity Assay to monitor cytotoxicity in HEK293 cells - 16 hour (AID 1224888); conditions: CellTox Green fluorescence; series mostly up to 76.8 µM; further: nearly all actives have a fitted effect of over 35% in size
Summary of the method: as §3

[9] = A CellTox Green Cytotoxicity Assay to monitor cytotoxicity in HEK293 cells - 32 hour (AID 1224881); conditions: CellTox Green fluorescence; series mostly up to 76.8 µM; further: nearly all actives have a fitted effect of over 40% in size
Summary of the method: as §3

Measured: Potency

Nc1nccs1
inactive: [1] | [2] | [3] | [4] | [5] | [6]

CNCCCC1c2ccccc2C=Cc2ccccc21
inactive: [1] | [7] | [5] | [8]

CCOC(=O)CC(=O)C(=O)OCC
inactive: [9] | [1] | [7] | [3] | [5] | [8] | [6]

Fc1ccccc1[C@@H](F)COC1CCC(Nc2ncnc3[nH]ncc23)CC1 (stereo not given in full)
inactive: [9] | [1] | [7] | [3] | [8]
active: [4] 21.9 µM

CC(C)C(OC(=O)c1ccccc1)C(C)(C)COC(=O)c1ccccc1 (stereo not given)
inactive: [1] | [2] | [3] | [5] | [8] | [6]

CCCOC(=O)c1ccc(N)cc1
inactive: [1] | [2] | [7] | [3] | [4] | [5] | [8]

NC(=O)Cn1c(=O)cc(CCN2CCN(c3nccc4sccc34)CC2)c2ccc(F)cc21
inactive: [9] | [1] | [2] | [7] | [8]
active: [4] 49 µM

CC(C)C(=O)O
inactive: [9] | [1] | [7] | [3] | [5] | [8] | [6]

CCc1c2c(nc3ccc(OC(=O)N4CCC(N5CCCCC5)CC4)cc13)-c1cc3c(c(=O)n1C2)COC(=O)[C@]3(O)CC
inactive: [9] | [1] | [7] | [3] | [5] | [8]
active: [4] 2.68 µM

COc1ccc(CCC(=O)c2c(O)cc(O[C@@H]3O[C@H](CO)[C@@H](O)[C@H](O)[C@H]3O[C@@H]3O[C@@H](C)[C@H](O)[C@@H](O)[C@H]3O)cc2O)cc1O
inactive: [1] | [2] | [7] | [3] | [4] | [5] | [8] | [6]

CCN(Cc1cccc(S(=O)(=O)O)c1)c1ccc(C(=C2C=CC(=[N+](CC)Cc3cccc(S(=O)(=O)[O-])c3)C=C2)c2ccccc2)cc1
inactive: [9] | [1] | [7] | [3] | [4] | [5] | [8]

CC(CCO)CCc1ccccc1 (stereo not given)
inactive: [1] | [2] | [7] | [3] | [4] | [5] | [8] | [6]

CCCCCCCCCCCC(=O)[O][Sn]([CH2]CCC)([CH2]CCC)[O]C(=O)CCCCCCCCCCC
active: [4] 7.56 µM
inactive: [1] | [7] | [5] | [8] | [6]

CC(C)CCCCCCOC(=O)CCCCC(=O)OCCCCCCC(C)C
inactive: [1] | [2] | [7] | [3] | [4] | [5] | [8] | [6]

CCCC1C(CC)=CC(CC)=CN1c1ccccc1 (stereo not given)
inactive: [9] | [1] | [7] | [3] | [8] | [6]
active: [4] 13.8 µM
